For orientation: inhibition means the relative decrease from the control value, in per cent.

Values without a mark were called inactive. Some of the results follow. Active and inactive are the calls of the source.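 The calls were made as follows, unless noted: active = inhibition above the hit cutoff computed for the primary STAT3 screen (cut at about 44% in these data); inactive = the rest.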

A short description of experiment [1]: blockers of IL-6 STAT3 signaling – U3A cells, luciferase, luminescence, confirmation (AID 1265).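 Also: 0% = IL-6 plus DMSO and 100% = IL-6 plus nifuroxazide control.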 The settings on record: IL-6 STAT3 luciferase reporter, at 5.7 µM, stronger effect = higher value, cell line lacks STAT1.
The nature of experiment [2]: inhibition of TNF-alpha-driven NF-kB transcription – cell-based, HEK293T, luciferase, TNF-alpha stimulus, counter-screen for STAT3 inhibitor project, confirmation (AID 1308;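 active = inhibition above the mean of solvent-only control wells plus 3 SD, cutoff set per campaign, cut at about 13% in these data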;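 also: 0% = TNF-alpha with DMSO and 100% = TNF-alpha with MG high control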). To be noted: HEK293T NF-kB luciferase reporter, TNF-alpha induced; at 5.7 µM; stronger effect = higher value. (A counterscreen serves to expose hits that act by an unwanted route or on another target.)
A short description of experiment [3]: inhibition of STAT1-driven transcription – cell-based, NIH 3T3, luciferase luminescence, IFN-gamma, counter-screen for STAT3 inhibitor project, confirmation (AID 1317;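 active = inhibition above the mean plus 3 SD of solvent-only control wells, limit set per screening run, cut at about 16% in these data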;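 also: 0% = DMSO with IFN-gamma and 100% = nifuroxazide control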). To be noted: NIH 3T3 STAT1-luciferase reporter, IFN-gamma induced, at 5.7 µM, stronger effect = higher value.
The target in experiment [4] is Receptor-interacting serine/threonine-protein kinase 2 (Homo sapiens) (UniProt O43353). Kind of experiment: inhibitors of RIPK2 association with NOD2 – fluorescence, CHO cells, BLA complementation, triplicate, confirmation (AID 624370;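 active = mean inhibition across replicates above a set limit taken from the earlier primary screen, cut at about 21% in these data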;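 also: 0% = DMSO-only wells and the high end = clavulanate BLA-blocked wells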). To be noted: CCF4 FRET, at 4.98 µM, stronger effect = higher value.
The nature of experiment [5]: BLA reporter readout interference – cell-based, CHO-K1 CMV-bla, CCF4 FRET, fluorescence, artefact control for NOD2-RIPK2 interaction inhibitor project, confirmation (AID 624371;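 active = mean inhibition above the low-control mean inhibition plus three low-control SD, cut at about 11% in these data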;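 also: 0% = DMSO only wells and 100% = clavulanate high control wells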). To be noted: CCF4 FRET ratio, counterscreen, at 4.98 µM, stronger effect = higher value.
A short description of experiment [6]: VP16-driven transactivation reporter suppression – cell-based, luminescence, HEK293, counter-screen for COUP-TFII antagonist project (AID 687007; in the data active = inhibition above about 13%). To be noted: HEK293 Gal4-VP16 luciferase reporter, at 8.5 µM, stronger effect = higher value.
Experiment [7] deals with COUP transcription factor 2 (Homo sapiens) (UniProt P24468). Kind of experiment: retest of COUP-TFII reporter suppressors – cell-based, luciferase reporter, HEK293, triplicate, confirmation (AID 687008;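 active = mean inhibition over three repeats above a set limit taken from the earlier primary screen, cut at about 38% in these data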;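 also: 100% = cells given the luciferase reporter alone without the COUP-TF2 vector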). The settings on record: HEK293 NGFI-A luciferase reporter, luminescence; at 8.5 µM; stronger effect = higher value.
For experiment [8], the target named is Galanin receptor type 2 (Homo sapiens) (UniProt O43603). Kind of experiment: blockers of human galanin receptor 2 – cell-based, confirmation (AID 866; in the data active = inhibition above about 27%;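 also: cells stimulated with galanin at about its EC80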). To be noted: GALR2-expressing cells, antagonist mode, at 4 µM, stronger effect = higher value.
A short description of experiment [9]: nonspecific BLA reporter inhibition – CHO NFAT-bla cells, FRET readout, counter-screen for GALR2 antagonist project, confirmation (AID 867;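 active = inhibition above the mean inhibition across tested compounds plus 3 SD, cut at about 27% in these data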;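 also: 0% = 500 nM thapsigargin stimulated wells and 100% = unstimulated BSA only wells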). The settings on record: beta-lactamase FRET, thapsigargin-stimulated, at 4.2 µM, stronger effect = higher value.
In experiment [10] the target is Serine protease HTRA1 (Homo sapiens) (UniProt Q92743). Kind of experiment: confirming inhibition of human HTRA1 – biochemical, fluorescence polarization, confirmation (AID 540248;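 active = mean inhibition over three repeats above a set limit taken from the earlier primary screen, cut at about 37% in these data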;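 also: 0% = HTRA1 with DMSO and 100% = wells lacking HTRA1; inhibitors block probe binding so polarization drops and inhibition rises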). The settings on record: recombinant HTRA1, FP-rhodamine activity-based probe, at 5.96 µM, stronger effect = higher value. In general terms: Fluorescence polarisation rises when a labelled molecule tumbles more slowly, as on binding a larger partner.

Experiment [11] concerns the target Oxysterols receptor LXR-beta (Homo sapiens) (UniProt P55055). Kind of experiment: nonspecific reporter activation via LXR – cell-based, luminescence, HEK293, H. contortus campaign, counter-screen for hcDAF-12 agonist project, confirmation (AID 743027;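 active = mean percent activation of the reporter above a cutoff set as the average over tested compounds plus their standard deviation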). The settings on record: HEK293 Gal4-LXR tk-luc reporter, 24 h, at 6.8 µM, stronger effect = higher value, normalized: DMSO 0%, positive control 100%.

Experiment [12] concerns Nuclear hormone receptor DAF-12 (Haemonchus contortus). The experiment is described as follows: hcDAF-12 luciferase reporter activation, retest – cell-based, luminescence, HEK293, lit1-tk-luc, triplicate, confirmation (AID 743032;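 active = mean activation across triplicate tests above the threshold derived from the earlier primary screen, cut at about 5.5% in these data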;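 also: 0% = DMSO only wells and 100% = 3 µM Δ7-dafachronic acid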). To be noted: HEK293 hcDAF-12 lit1-tk-luc reporter, at 6.8 µM, stronger effect = higher value, % of Δ7-dafachronic acid response. (In general: Reporter assays use an easily measured gene product as a stand-in for the process of interest.)

The target of experiment [13] is Peroxisome proliferator-activated receptor gamma (Homo sapiens) (UniProt P37231). The experiment is described as follows: retested PPARg-SRC-2 recruitment enhancers – biochemical, HTS, confirmation (AID 1297; in the data active = activation above about 22%;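 also: 0% = vehicle alone and 100% = reference agonist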). To be noted: biochemical SRC-2 recruitment by PPARgamma; at 8 µM; stronger effect = higher value.
For experiment [14] the target is unchanged. The experiment is described as follows: retest of SRC-1 recruitment enhancers for PPARgamma – biochemical, confirmation (AID 1300; in the data active = activation above about 20%;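 also: 0% = vehicle wells and 100% = reference agonist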). The settings on record: PPARgamma–SRC-1 coactivator recruitment biochemical assay; at 8 µM; stronger effect = higher value.
In experiment [15] the target is Peroxisome proliferator-activated receptor gamma (Homo sapiens) + Nuclear receptor coactivator 3 (Homo sapiens) (UniProt P37231+Q9Y6Q9). The experiment is described as follows: agonists promoting SRC-3 binding to PPARgamma – biochemical, confirmation (AID 1301; in the data active = activation above about 24%;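 also: 0% = vehicle wells and 100% = reference agonist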). To be noted: biochemical PPARgamma-SRC-3 coactivator recruitment, agonist mode; at 8 µM; stronger effect = higher value.

Experiment [16] concerns the target Photoreceptor-specific nuclear receptor (Homo sapiens) (UniProt Q9Y5X4). The experiment is described as follows: retest of NR2E3-NCOR disrupting agonists – cell-based, luminescence, CHO-S two-hybrid, confirmation (AID 624378;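 active = average inhibition above a cutoff equal to the mean inhibition of all tested compounds plus one SD, cut at about 70% in these data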;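 also: 0% = DMSO in NR2E3 cells and 100% = DMSO in cells lacking NR2E3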). The settings on record: CHO-S mammalian two-hybrid NR2E3-NCOR, luciferase luminescence; at 3.98 µM; stronger effect = higher value.
Experiment [17] in a line: nonselective effects on VP16 transactivation – cell-based, luminescence, CHO-S, high throughput, counter-screen for NR2E3 agonist project, confirmation (AID 624379;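 active = mean inhibition above a cutoff equal to the average over all tested compounds plus one standard deviation, cut at about 70% in these data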;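 also: 0% = DMSO with VP16-transfected cells and 100% = DMSO with cells lacking VP16; higher means less reporter light so more repression of VP16 activity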). The settings on record: CHO-S GAL4-VP16 luciferase reporter, at 3.98 µM, stronger effect = higher value.
The nature of experiment [18]: StAR promoter reporter inhibitors, counter-screen for LRH-1 inverse agonist project, cell-based, luminescence, high throughput (AID 651611; in the data active = inhibition above about 28%). To be noted: StAR promoter luciferase reporter counterscreen, at 3.6 µM, stronger effect = higher value.
For experiment [19], the target named is Nuclear receptor subfamily 5 group A member 2 (Homo sapiens) (UniProt O00482). Kind of experiment: NR5A2 activity suppression in reporter cells – cell-based, luminescence, confirmation (AID 651613; in the data active = inhibition above about 42%;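 also: HEK293T cells co-transfected with LRH-1 and StAR promoter luciferase reporter; 0% = vehicle wells and 100% = parental cells lacking receptor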). To be noted: cell-based LRH-1 luciferase reporter, inverse agonism; at 3.6 µM; stronger effect = higher value.
Experiment [20] addresses Steroidogenic factor 1 (Homo sapiens) (UniProt Q13285). The experiment is described as follows: inverse agonism at SF1 nuclear receptor – cell-based, luminescence, high throughput, counter-screen for LRH-1 inverse agonist project (AID 651614; in the data active = inhibition above about 44%;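 also: cells cotransfected with StAR promoter reporter and SF1 expression vector; 0% = vehicle on cells with receptor and 100% = vehicle on cells lacking receptor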). To be noted: cell-based SF1 luciferase reporter, at 3.6 µM, stronger effect = higher value.
Experiment [21] is described as follows: compounds suppressing VP16-driven luciferase signal – cell-based, luminescence, high throughput, counter-screen for LRH-1 inverse agonist project (AID 651615; in the data active = inhibition above about 33%). To be noted: Gal4-VP16 luciferase reporter cells, at 3.6 µM, stronger effect = higher value.
In experiment [22] the test system is DAF-12 nuclear receptor (Heterodera glycines), GAL4-LBD fusion. The experiment is described as follows: hgDAF-12 GAL4 fusion reporter activation, retest – cell-based, luminescence, HEK293, GAL4-LBD fusion, confirmation (AID 743050;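 active = mean activation over triplicate wells above the hit cutoff derived from the earlier primary screen, cut at about 11% in these data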;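 also: 0% = DMSO low control and 100% = 2 mM sodium butyrate high control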). The settings on record: HEK293 GAL4-hgDAF12 luciferase reporter, agonist mode; at 6.8 µM; stronger effect = higher value; percent of butyrate response.

The target in experiment [23] is Oxysterols receptor LXR-beta (Homo sapiens) (UniProt P55055). Kind of experiment: nonspecific reporter activation via LXR – cell-based, luminescence, HEK293, H. glycines campaign, counter-screen for hgDAF-12 agonist project, confirmation (AID 743051;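 active = mean activation of the triplicate above a set limit carried over from the primary screen, none filed active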). To be noted: HEK293 Gal4-LXR luciferase reporter, 24 h; at 6.8 µM; stronger effect = higher value.
In experiment [24] the target is Sphingosine 1-phosphate receptor 4 (Homo sapiens) (UniProt O95977). The experiment is described as follows: blockers of human S1P4 signalling – cell-based, confirmation (AID 1524; in the data active = inhibition above about 30%). To be noted: S1P4-expressing cell line, antagonist mode, reporter read-out; at 4.98 µM; stronger effect = higher value.
Experiment [25] deals with Sphingosine 1-phosphate receptor 1 (Homo sapiens) (UniProt P21453). Kind of experiment: blockade of human S1P1 receptor – cell-based, counter-screen for S1P4 antagonist project (AID 1564; in the data active = inhibition above about 40%;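 also: receptor stimulated with S1P near its EC80; 0% = agonist stimulated wells and 100% = vehicle only wells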). To be noted: cell-based S1P1 antagonist counterscreen, at 4.98 µM, stronger effect = higher value.
In experiment [26] the target is Protein-arginine deiminase type-4 (Homo sapiens) (UniProt Q9UM07). Kind of experiment: protein arginine deiminase 4 blockade, retest – biochemical, fluorescence polarization, confirmation (AID 488796;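 active = mean inhibition across replicates above the hit cutoff set by the earlier primary screen, cut at about 15% in these data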;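 also: inhibitors block active-site labeling by the probe so polarization falls; 0% = PAD4 with probe and DMSO and 100% = probe without PAD4 enzyme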). The settings on record: recombinant PAD4, RCA probe fluorescence polarization; at 6.36 µM; stronger effect = higher value.
For experiment [27], the target named is (Lyso)-N-acylphosphatidylethanolamine lipase (Mus musculus) (UniProt Q8VD66). The experiment is described as follows: mouse ABHD4 hydrolase blockers, triplicate – biochemical, fluorescence polarization, confirmation (AID 720658;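 active = mean inhibition across replicates above the hit cutoff set in the primary screen, cut at about 30% in these data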;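 also: 0% = wild-type ABHD4 with DMSO and 100% = catalytically dead S159A mutant with DMSO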). To be noted: purified mABHD4, FP-Rh probe fluorescence polarization; at 8.92 µM; stronger effect = higher value.

Peroxisome proliferator-activated receptor gamma (Homo sapiens), sequence (P37231 whole entry, looked up): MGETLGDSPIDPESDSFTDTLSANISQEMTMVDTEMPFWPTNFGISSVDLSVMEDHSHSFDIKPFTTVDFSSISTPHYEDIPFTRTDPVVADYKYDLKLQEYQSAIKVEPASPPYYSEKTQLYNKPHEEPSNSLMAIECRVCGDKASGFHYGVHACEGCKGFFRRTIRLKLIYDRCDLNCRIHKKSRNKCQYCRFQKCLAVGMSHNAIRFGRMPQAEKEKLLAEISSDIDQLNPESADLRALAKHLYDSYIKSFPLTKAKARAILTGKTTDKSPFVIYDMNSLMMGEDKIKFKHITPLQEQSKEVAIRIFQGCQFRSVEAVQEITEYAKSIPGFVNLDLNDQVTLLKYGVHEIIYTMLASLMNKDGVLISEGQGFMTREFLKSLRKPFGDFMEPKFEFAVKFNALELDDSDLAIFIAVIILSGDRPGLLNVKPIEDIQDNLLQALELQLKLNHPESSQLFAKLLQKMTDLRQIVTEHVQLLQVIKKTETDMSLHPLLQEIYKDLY
Peroxisome proliferator-activated receptor gamma (Homo sapiens) + Nuclear receptor coactivator 3 (Homo sapiens), sequence (P37231 whole entry, looked up): as above
Peroxisome proliferator-activated receptor gamma (Homo sapiens) + Nuclear receptor coactivator 3 (Homo sapiens), sequence (Q9Y6Q9 whole entry, looked up): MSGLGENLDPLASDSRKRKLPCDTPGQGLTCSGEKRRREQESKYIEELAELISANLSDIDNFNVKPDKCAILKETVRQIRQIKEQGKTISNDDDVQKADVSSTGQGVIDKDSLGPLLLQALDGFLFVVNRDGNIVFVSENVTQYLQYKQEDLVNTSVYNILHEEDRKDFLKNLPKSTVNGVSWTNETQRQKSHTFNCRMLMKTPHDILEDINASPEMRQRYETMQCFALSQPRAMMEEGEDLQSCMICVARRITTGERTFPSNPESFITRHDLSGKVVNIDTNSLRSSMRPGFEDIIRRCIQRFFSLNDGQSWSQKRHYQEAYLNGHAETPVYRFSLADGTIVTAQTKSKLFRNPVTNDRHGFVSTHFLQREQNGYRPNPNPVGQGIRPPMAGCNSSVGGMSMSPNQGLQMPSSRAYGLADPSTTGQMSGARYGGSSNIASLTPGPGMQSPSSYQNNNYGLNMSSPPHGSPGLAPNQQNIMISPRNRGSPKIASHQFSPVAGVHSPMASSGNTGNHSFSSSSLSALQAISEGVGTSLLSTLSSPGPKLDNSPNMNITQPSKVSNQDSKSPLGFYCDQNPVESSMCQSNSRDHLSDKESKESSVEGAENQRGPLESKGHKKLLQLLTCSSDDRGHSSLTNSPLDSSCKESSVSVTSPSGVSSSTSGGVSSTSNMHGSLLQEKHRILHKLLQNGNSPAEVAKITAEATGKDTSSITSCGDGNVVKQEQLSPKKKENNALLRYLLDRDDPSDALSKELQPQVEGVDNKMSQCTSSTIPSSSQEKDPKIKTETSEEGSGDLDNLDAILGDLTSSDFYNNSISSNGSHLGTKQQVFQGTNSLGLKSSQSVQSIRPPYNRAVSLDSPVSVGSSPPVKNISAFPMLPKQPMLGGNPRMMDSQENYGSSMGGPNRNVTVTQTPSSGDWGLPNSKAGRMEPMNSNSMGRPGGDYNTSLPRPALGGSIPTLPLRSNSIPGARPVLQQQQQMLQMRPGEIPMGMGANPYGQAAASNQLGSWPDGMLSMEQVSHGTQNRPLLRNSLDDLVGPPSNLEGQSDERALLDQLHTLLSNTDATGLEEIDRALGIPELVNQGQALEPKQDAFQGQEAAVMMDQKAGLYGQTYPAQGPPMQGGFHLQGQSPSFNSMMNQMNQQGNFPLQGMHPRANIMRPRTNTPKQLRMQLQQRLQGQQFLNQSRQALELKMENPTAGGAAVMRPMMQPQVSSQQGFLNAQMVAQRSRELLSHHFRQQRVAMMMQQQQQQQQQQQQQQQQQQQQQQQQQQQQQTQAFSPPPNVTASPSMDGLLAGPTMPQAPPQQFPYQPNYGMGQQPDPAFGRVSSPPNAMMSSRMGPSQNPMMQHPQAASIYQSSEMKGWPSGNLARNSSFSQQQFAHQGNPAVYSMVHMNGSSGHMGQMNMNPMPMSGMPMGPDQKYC
COUP transcription factor 2 (Homo sapiens), sequence (P24468 whole entry, looked up): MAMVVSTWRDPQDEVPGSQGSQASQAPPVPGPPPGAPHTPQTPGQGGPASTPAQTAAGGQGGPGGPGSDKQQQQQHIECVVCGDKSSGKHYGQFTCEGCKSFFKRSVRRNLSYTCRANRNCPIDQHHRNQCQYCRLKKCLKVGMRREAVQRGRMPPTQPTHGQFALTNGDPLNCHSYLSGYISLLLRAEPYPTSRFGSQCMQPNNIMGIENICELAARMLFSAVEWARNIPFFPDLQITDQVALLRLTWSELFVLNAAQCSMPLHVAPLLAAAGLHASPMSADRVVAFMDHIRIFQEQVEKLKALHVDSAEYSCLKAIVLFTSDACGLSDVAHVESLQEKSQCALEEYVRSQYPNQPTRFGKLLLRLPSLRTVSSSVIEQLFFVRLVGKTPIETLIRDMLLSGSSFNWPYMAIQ
Oxysterols receptor LXR-beta (Homo sapiens), sequence (P55055 whole entry, looked up, the tested form may be a part): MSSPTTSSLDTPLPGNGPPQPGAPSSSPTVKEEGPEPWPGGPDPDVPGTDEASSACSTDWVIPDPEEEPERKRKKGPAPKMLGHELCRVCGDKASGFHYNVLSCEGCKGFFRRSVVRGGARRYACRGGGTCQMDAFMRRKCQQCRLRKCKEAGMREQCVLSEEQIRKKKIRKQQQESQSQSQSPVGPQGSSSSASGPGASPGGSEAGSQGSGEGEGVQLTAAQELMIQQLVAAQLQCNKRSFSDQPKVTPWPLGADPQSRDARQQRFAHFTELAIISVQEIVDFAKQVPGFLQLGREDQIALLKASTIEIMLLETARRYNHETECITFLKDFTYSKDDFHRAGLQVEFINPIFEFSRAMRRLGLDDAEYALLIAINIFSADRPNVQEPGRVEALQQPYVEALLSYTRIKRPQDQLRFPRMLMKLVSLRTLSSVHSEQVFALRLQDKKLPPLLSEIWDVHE
Sphingosine 1-phosphate receptor 1 (Homo sapiens), sequence (P21453 whole entry, looked up): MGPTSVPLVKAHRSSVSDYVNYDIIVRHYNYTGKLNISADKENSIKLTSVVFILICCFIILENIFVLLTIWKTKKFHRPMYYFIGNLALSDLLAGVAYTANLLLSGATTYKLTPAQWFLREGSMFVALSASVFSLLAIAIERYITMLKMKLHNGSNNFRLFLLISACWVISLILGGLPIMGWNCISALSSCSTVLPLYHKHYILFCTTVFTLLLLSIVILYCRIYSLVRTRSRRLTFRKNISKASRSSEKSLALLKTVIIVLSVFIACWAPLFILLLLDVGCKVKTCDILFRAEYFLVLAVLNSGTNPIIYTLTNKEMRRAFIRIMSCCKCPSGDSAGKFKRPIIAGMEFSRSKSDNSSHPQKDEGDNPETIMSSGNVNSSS
Sphingosine 1-phosphate receptor 4 (Homo sapiens), sequence (O95977 whole entry, looked up): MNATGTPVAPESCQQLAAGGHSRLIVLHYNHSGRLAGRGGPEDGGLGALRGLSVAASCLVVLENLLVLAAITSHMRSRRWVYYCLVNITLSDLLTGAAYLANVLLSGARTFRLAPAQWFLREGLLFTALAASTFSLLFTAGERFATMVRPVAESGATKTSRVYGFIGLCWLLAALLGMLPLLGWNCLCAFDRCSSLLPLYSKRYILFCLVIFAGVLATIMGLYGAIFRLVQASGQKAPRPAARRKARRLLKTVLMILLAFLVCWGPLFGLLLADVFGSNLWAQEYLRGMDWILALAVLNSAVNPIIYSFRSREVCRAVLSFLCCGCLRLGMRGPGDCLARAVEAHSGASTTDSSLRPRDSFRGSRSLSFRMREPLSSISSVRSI
Galanin receptor type 2 (Homo sapiens), sequence (O43603 whole entry, looked up): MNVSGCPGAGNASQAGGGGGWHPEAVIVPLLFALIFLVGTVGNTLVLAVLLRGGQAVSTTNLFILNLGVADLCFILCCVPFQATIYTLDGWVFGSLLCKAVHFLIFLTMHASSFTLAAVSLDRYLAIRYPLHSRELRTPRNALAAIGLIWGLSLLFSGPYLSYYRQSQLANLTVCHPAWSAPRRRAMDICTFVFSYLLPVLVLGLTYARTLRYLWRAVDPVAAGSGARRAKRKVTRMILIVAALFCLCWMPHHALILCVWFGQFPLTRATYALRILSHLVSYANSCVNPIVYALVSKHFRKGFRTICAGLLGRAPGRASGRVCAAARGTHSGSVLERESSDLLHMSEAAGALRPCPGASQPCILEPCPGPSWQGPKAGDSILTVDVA
Nuclear receptor subfamily 5 group A member 2 (Homo sapiens), sequence (O00482 whole entry, looked up): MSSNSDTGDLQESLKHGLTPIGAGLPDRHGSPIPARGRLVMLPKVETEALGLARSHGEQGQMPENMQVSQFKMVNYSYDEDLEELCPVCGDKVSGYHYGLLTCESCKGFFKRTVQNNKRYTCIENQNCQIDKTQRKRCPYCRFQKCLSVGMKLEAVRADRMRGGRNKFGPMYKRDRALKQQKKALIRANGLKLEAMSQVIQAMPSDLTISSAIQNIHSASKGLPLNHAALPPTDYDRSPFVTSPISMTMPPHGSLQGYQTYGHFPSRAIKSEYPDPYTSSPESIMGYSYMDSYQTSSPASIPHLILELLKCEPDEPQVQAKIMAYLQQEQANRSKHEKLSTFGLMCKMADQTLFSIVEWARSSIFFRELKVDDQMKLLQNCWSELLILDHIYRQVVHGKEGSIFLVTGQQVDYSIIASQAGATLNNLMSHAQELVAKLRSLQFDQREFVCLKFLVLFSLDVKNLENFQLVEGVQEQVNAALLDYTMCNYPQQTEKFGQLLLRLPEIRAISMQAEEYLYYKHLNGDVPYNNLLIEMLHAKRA

Regarding `CCCc1ccc(-c2csc(NC(=O)Cc3cccs3)n2)cc1`, the inhibition in experiment [1] was 34.2%; in experiment [2], 4.13%; in experiment [3], 4.43%; in experiment [4], 32.7% (active); in experiment [5], 31.1% (active); in experiment [6], -25%. In addition, the inhibition in [7] was 15.2%.
With `c1ccc2[nH]c(-c3nc4ccccc4[nH]3)nc2c1`, the inhibition in [8] is 21.3%; in experiment [9], 8.39%; in experiment [1], 5.87%; in experiment [2], -30%; in experiment [3], -97.2%; in [10] it was 58.4% (active). Also, the results for the activation in [11] and in experiment [12] were 1.09% and 4.57%, respectively.
`Cn1c(=O)cc(SCC(=O)N2CCN(C(=O)c3ccco3)CC2)c2ccccc21`: the figures for the activation in [13], in experiment [14] and in experiment [15] were 22.2% (active), 12.7% and 17.9%, respectively.
As for `Cc1nc(CNS(=O)(=O)c2ccc(Oc3ccccc3)cc2)cs1`, the inhibition in [1] is 43.6% (active); in experiment [2], 6.1%; in [3] it was 12.1%; in [16], 87.9% (active); in [17], 82.8% (active); in [18], 11%. Also, the inhibition is 44.6% (active) in [19]; 43.7% (active) in [20]; 37% (active) in experiment [21]; 1.48% in experiment [6]; 27% in experiment [7].
For the compound `N=C(N)SCc1cccc2ccccc12`, the inhibition in experiment [1] was 31.7%; in [2], 4.87%; in experiment [3], 19.2% (active); in experiment [6], 6.09%; in [7], 20.6%.
Regarding `O=C(Nc1ccn(Cc2ccccc2)n1)c1n[nH]c([N+](=O)[O-])c1Cl`, the inhibition in [1] was 12.7%; in [2], -0.1%; in experiment [3] it was -63.1%. For the same compound, the activation in experiment [22] was 11.6% (active); in experiment [23] it was 0.82%.
With `CCN(CCCNC(=O)CSc1cc(=O)n(C)c2cc(Cl)ccc12)Cc1ccccc1`, the activation was 29.4% (active) in experiment [13], 19.2% in [14] and 20.4% in experiment [15].
On the same counts, the results for `CC(C(=O)N1CCOCC1)N1c2cccc3cccc(c23)S1(=O)=O` (stereo not given) are -0.94%, 1.12% and 1.88%.
On to `C=CS(=O)c1sc(Cl)c(N2CCOCC2)c1[N+](=O)[O-]` (stereo not given), for which the inhibition in experiment [24] was 102% (active); in experiment [25] it was 12.4%.
The matching figures for `CCc1c(C)nc2cc(-c3cccs3)[nH]n2c1=O`: 5.18% and 12.8%.
Consider `Nc1ccc(Nc2ccccc2)cc1`, for which the activation in experiment [13] was 10.1%; in [14] it was 5.63%; in [15] it was 6.91%. Besides, the inhibition in experiment [26] was 6.93%; in experiment [10] it was 54.5% (active); in [27], 36.4% (active).
